From the supplement of paper PMC10849652 come the findings set out here.

The full data set covers some 8,800 targets. This sample favours those with a hit. About 0.5% of all pairs of compound and target were hits.

Sequence of UniProt O95149 (O95149 whole entry, looked up): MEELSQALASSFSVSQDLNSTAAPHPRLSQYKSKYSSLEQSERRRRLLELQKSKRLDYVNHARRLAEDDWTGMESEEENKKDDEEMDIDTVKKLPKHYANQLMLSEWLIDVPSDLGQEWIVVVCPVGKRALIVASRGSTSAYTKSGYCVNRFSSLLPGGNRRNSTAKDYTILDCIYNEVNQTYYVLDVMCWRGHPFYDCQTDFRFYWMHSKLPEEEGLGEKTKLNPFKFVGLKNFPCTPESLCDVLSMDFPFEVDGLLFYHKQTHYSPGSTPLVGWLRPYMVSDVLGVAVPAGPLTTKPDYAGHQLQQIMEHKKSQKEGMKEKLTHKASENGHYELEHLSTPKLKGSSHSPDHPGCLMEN
Sequence of UniProt Q96H78 (Q96H78 whole entry, looked up): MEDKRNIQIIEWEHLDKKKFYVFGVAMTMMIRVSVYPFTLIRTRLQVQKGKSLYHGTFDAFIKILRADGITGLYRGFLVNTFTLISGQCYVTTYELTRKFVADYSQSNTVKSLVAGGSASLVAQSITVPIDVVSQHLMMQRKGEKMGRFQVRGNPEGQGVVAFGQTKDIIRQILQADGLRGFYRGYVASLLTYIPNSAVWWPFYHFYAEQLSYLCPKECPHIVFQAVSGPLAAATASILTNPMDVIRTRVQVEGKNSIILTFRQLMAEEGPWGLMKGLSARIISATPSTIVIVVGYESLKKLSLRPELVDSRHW
Sequence of UniProt Q9NZ72 (Q9NZ72 whole entry, looked up): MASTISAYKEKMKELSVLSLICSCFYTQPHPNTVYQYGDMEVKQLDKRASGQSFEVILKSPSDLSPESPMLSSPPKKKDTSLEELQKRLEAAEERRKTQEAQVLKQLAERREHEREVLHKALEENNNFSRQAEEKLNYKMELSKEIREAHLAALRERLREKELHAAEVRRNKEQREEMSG
Sequence of UniProt Q8N1S5 (Q8N1S5 whole entry, looked up): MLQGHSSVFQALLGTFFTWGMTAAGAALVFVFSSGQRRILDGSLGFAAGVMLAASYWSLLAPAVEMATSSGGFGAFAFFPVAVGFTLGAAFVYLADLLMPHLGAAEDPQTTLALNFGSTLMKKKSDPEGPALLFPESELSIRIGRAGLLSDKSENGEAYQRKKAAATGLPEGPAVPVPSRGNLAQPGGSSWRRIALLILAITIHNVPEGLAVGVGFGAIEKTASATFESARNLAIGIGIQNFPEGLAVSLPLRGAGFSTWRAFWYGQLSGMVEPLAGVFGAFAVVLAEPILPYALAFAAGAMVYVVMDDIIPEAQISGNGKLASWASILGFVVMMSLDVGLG
Sequence of UniProt Q9Y3B4 (Q9Y3B4 whole entry, looked up): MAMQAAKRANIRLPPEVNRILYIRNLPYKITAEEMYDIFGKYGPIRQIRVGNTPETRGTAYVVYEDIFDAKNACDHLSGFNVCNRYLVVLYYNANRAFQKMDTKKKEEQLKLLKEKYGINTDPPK
Sequence of UniProt Q9HBM1 (Q9HBM1 whole entry, looked up): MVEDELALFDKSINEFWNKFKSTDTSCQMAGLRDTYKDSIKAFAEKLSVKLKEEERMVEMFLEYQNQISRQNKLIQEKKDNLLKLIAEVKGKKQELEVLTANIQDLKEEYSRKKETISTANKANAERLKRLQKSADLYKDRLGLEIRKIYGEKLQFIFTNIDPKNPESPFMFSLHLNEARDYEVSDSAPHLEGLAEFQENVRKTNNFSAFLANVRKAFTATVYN
Sequence of UniProt Q99961 (Q99961 whole entry, looked up): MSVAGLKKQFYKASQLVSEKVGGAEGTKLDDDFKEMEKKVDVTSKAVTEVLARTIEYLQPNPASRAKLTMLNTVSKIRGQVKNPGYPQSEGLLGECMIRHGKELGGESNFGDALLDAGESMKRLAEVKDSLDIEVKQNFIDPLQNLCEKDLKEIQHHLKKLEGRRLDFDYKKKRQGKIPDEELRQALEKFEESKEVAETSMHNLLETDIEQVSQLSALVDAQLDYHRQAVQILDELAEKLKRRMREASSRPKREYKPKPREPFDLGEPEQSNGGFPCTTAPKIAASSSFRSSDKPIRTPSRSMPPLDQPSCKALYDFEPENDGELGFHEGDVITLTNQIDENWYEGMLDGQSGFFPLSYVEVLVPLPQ
Sequence of UniProt Q9H7B4 (Q9H7B4 whole entry, looked up): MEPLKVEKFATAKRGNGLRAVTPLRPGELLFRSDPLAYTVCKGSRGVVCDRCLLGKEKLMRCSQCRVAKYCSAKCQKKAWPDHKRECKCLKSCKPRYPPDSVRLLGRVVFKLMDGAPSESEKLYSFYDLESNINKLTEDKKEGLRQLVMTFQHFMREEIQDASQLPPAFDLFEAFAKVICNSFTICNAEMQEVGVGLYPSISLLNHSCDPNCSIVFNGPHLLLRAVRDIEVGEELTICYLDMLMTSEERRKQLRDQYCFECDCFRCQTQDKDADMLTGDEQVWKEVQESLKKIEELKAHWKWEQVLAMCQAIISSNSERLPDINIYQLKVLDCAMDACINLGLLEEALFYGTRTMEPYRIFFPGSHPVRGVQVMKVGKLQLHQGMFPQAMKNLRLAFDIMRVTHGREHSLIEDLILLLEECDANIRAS
Sequence of UniProt Q15527 (Q15527 whole entry, looked up): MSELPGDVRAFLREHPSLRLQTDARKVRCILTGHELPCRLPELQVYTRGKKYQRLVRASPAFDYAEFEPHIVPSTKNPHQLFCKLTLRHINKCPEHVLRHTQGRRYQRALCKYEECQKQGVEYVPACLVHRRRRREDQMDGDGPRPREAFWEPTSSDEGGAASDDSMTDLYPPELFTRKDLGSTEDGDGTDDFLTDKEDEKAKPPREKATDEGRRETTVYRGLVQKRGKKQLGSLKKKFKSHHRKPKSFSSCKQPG
Sequence of UniProt Q6NXT4 (Q6NXT4 whole entry, looked up): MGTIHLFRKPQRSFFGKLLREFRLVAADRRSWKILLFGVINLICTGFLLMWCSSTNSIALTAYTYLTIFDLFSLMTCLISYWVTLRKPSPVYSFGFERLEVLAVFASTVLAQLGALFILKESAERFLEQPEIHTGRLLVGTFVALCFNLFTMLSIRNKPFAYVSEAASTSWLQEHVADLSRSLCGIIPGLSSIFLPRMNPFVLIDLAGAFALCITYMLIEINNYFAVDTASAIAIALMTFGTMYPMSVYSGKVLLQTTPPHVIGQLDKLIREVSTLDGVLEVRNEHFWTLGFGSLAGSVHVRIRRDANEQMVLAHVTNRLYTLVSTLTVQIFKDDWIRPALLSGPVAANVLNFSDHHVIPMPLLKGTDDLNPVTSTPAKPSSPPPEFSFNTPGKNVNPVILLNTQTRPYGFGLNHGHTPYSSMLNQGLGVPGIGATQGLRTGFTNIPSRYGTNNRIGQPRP
Sequence of UniProt Q96EX1 (Q96EX1 whole entry, looked up): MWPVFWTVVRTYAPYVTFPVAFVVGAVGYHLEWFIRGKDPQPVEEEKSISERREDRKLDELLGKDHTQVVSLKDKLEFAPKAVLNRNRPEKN
Sequence of UniProt P62316 (P62316 whole entry, looked up): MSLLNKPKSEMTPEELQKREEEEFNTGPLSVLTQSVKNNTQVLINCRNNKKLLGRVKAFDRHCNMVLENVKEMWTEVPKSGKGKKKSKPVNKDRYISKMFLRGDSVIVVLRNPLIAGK
Sequence of UniProt Q13188 (Q13188 whole entry, looked up): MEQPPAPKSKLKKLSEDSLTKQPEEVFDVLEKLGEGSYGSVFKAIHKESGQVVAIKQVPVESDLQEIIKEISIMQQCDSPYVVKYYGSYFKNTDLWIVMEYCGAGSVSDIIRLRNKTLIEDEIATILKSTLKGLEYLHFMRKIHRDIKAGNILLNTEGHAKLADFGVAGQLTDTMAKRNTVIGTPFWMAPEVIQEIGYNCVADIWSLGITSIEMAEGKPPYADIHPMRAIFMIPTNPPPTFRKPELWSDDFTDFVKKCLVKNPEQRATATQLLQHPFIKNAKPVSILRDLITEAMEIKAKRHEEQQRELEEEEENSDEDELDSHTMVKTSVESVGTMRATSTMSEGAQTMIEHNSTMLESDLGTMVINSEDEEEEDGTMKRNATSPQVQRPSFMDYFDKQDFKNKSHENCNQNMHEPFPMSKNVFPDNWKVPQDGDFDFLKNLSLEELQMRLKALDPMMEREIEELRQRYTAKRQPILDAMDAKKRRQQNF
Sequence of UniProt Q8TCT8 (Q8TCT8 whole entry, looked up): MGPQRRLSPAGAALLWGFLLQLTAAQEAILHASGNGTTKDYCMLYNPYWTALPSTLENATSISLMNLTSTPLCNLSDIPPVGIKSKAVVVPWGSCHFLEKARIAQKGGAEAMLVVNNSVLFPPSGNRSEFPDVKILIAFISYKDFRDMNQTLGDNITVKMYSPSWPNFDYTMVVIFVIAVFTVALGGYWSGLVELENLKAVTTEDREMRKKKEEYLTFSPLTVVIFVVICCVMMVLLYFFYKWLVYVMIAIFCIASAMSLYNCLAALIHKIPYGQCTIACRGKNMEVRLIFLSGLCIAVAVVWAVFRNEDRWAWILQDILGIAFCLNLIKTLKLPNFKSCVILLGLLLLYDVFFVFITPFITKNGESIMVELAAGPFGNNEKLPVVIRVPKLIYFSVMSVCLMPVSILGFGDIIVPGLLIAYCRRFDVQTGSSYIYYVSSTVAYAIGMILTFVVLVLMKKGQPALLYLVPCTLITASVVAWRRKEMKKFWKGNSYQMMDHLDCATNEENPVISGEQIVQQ
Sequence of UniProt Q53T94 (Q53T94 whole entry, looked up): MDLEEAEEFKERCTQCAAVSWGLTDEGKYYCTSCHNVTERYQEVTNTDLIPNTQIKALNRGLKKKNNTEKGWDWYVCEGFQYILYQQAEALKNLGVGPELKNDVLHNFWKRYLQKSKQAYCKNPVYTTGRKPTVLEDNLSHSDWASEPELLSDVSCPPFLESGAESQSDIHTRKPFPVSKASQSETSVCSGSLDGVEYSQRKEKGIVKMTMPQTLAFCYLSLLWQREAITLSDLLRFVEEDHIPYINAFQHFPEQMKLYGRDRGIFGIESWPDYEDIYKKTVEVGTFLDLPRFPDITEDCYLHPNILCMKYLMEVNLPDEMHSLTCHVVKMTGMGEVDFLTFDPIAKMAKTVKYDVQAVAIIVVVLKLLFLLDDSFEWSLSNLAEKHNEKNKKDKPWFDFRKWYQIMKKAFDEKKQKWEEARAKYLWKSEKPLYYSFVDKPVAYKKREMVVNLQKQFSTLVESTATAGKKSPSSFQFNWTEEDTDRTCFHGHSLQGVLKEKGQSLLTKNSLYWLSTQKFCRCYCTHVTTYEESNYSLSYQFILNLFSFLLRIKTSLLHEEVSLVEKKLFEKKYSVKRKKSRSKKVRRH

Compound in the experiment: CCCS(=O)(=O)Nc1ccc(F)c(C(=O)c2c[nH]c3ncc(-c4ccc(Cl)cc4)cc23)c1F [vemurafenib]
The experiment can be described thus: log2 fold change, soluble protein after heating vs DMSO (PISA); higher = thermal stabilisation; K562 lysate, 10 uM; active = over 0.2 and 3.5 SD of the protein, either way, in both replicates (recomputed). The essentials:
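Values give the log-two fold change in thermal stability against solvent controls, from duplicates. Crude K562 extract at 1 mg/mL protein, made by dounce homogenisation in PBS pH 7.4 with 1 mM MgCl2, was treated with 10 μM compound for 30 min. After 3 min heating across 48°C-58°C, aliquots were pooled, adjusted to 0.5% NP-40 at 4°C and centrifuged at 21,000xg for 90 min. The supernatant was measured by TMTpro 16plex LC-MS/MS with channel sums equalised.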
With SORBS3 (UniProt O60504), the log2 fold change is -0.092 (inactive).

For SF3B6 (UniProt Q9Y3B4), the log2 fold change is -0.006 (inactive).

In the case of TAF1B (UniProt Q53T94), the log2 fold change is 0.397 (inactive).

Consider SH3GL1 (UniProt Q99961), for which the log2 fold change is -0.002 (inactive).

As to SLC25A38 (UniProt Q96DW6), the log2 fold change was 0.037 (inactive).

In the case of SLC30A6 isoform 2 (UniProt Q6NXT4), the log2 fold change is -0.098 (inactive).

In the case of SMYD3 (UniProt Q9H7B4), the log2 fold change is 0.036 (inactive).

For SSBP3 (UniProt Q9BWW4), the log2 fold change is -0.02 (inactive).

In the case of SNRPD2 (UniProt P62316), the log2 fold change was -0.008 (inactive).

With SNUPN (UniProt O95149), the log2 fold change was -0.008 (inactive).

With SLC39A11 (UniProt Q8N1S5), the log2 fold change is -0.082 (inactive).

Take STN1 (UniProt Q9H668): the log2 fold change was 0.047 (inactive).

With SRSF9 (UniProt Q13242), the log2 fold change is -0.104 (inactive).

For the target SMIM12 (UniProt Q96EX1), the log2 fold change is 0.023 (inactive).

On to STMN3 (UniProt Q9NZ72), for which the log2 fold change is -0.123 (inactive).

Turning to SLC25A44 (UniProt Q96H78), the log2 fold change was 0.014 (inactive).

In the case of SYNE2 isoform 2 (UniProt Q8WXH0), the log2 fold change is 0.009 (inactive).

Take STK3 isoform 2 (UniProt Q13188): the log2 fold change was 0.046 (inactive).

On to SPPL2A (UniProt Q8TCT8), for which the log2 fold change was 0.312 (inactive).

SURF2 (UniProt Q15527): the log2 fold change was -0.009 (inactive).

Consider SPC25 (UniProt Q9HBM1), for which the log2 fold change is 0.011 (inactive).

For the target SH3BP2 isoform 4 (UniProt P78314), the log2 fold change was 0.087 (inactive).
